Data on 7 compounds can be found in PubChem BioAssay (Tox21).

Molecules are shown by their SMILES. “And” between values parts separate entries of the source, which are not always exact repeats. Equal entries are not always repeated. Inconclusive results are not listed. The source made the active and inactive calls. Unless noted, calls follow the shape of the dose curve; as a rule, active = well fitted curve in the direction sought with a large enough effect in the repeat runs; inconclusive = weak or mixed curves; inactive = no such curve, though single readings can be large; an effect the other way counts as inactive or inconclusive.

The target of test [1] is Aryl hydrocarbon receptor (Homo sapiens) (UniProt P35869). As to the kind of experiment: qHTS assay to identify small molecule that activate the aryl hydrocarbon receptor (AhR) signaling pathway (AID 743085). Also: nearly all actives have a fitted effect of over 15% in size. Also: potency is read from the fitted curve at half-maximal effect.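 As to activation: HG2L7.5c1 human HepG2 liver cells with stably integrated DRE-driven firefly reporter; series mostly up to about 70 µM.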 The gist of the method: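 Reporter assay in engineered HepG2 line HG2L7.5c1, whose plasmid carries twenty dioxin responsive elements upstream of firefly luciferase. Treatment lasted 24 h at 37C; ONE-Glo luminescence gauged induction.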

Test [2] can be described thus: qHTS assay to identify small molecule that activate the aryl hydrocarbon receptor (AhR) signaling pathway - cell viability counter screen (AID 743086). Also: nearly all actives have a fitted effect of over 45% in size. Also: potency is read from the fitted curve at half-maximal effect. In short, it runs like this: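 HepG2-AhR-luc (HG2L7.5c1) cells, 4000/well, treated 24 h at 37 C with compound; viability measured as CellTiter-Fluor fluorescence after 30 min in the same wells as the luciferase read.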

For test [3], the target named is Peroxisome proliferator-activated receptor gamma (Homo sapiens) (UniProt P37231). In words: qHTS assay to identify small molecule agonists of the peroxisome proliferator-activated receptor gamma (PPARg) signaling pathway (AID 743094; active = well fitted activation curve with a large enough effect in the signal ratio in the repeat runs, not every such curve was filed as active; the % refers to the signal ratio). The gist of the method:
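Reporter activation was scored by fluorescence of cleaved LiveBLAzer B/G substrate (1 h, room temperature) in PPARg-bla HEK293H cells previously treated 17 h at 37C with DMSO-dissolved compounds.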
For orientation: Quantitative high-throughput screening tests each substance at several concentrations.

For test [4] the target is unchanged. In words: qHTS assay to identify small molecule antagonists of the peroxisome proliferator-activated receptor gamma (PPARg) signaling pathway (AID 743191; calls by dose curve; also: series mostly up to about 63 µM; nearly all actives have a fitted effect of over 30% in size). In short, it runs like this: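 GeneBLAzer PPARg UAS-bla HEK293H cells, 5 h post-plating, exposed to compounds 17 h at 37C. LiveBLAzer B/G FRET substrate added for 1 h at room temperature; beta-lactamase reporter read by fluorescence intensity.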

Test [5] in a line: qHTS assay to identify small molecule antagonists of the peroxisome proliferator-activated receptor gamma (PPARg) signaling pathway - cell viability counter screen (AID 743194). Also: nearly all actives have a fitted effect of over 55% in size. The gist of the method: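 Cytotoxicity counter screen in PPARg-bla HEK293H cells, same wells as reporter assay. Compounds plus 50 nM rosiglitazone (final) for 17 h at 37 C, then viability read by CellTiter-Glo luminescence.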

Test [6] in a line: qHTS assay for small molecule agonists of the antioxidant response element (ARE) signaling pathway (AID 743202; active = well fitted activation curve with a large enough effect in the signal ratio in the repeat runs, not every such curve was filed as active; the % refers to the signal ratio). In short, it runs like this:
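HepG2 ARE-bla reporter line, 2,000 cells/well; 5 h preincubation 37 C/5% CO2; compound (DMSO) 16 h 37 C; B/G FRET substrate 2 h RT; fluorescence intensity.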

A short description of test [7]: qHTS assay for small molecule agonists of the antioxidant response element (ARE) signaling pathway - cell viability counter screen (AID 743203; calls by dose curve; also: nearly all actives have a fitted effect of over 55% in size). In short, it runs like this: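 Viability counter screen: stably transfected ARE-bla HepG2 line, 16 hrs compound exposure at 37C/5% CO2, ATP-based CellTiter-Glo luminescence measured in the reporter wells.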
The nature of test [8]: qHTS assay for small molecule activators of the heat shock response signaling pathway - cell viability counter screen (AID 743209). Also: nearly all actives have a fitted effect of over 50% in size. The gist of the method: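 Viability of HSE-bla HeLa cells is measured with CellTiter-Glo in the wells already used for the reporter read. Compound exposure lasts 5 h at 37 C, and luminescence is read after 30 min at room temperature.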
Test [9] can be described thus: qHTS assay to identify small molecule agonists of the peroxisome proliferator-activated receptor delta (PPARd) signaling pathway - cell viability counter screen (AID 743211). Also: nearly all actives have a fitted effect of over 55% in size. In short, it runs like this:
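Multiplexed format: after the 2 h room-temperature LiveBLAzer B/G FRET step, CellTiter-Glo was added to the same wells. Luminescence after 30 min gave cell viability; compound exposure was 17 h at 37C.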

For test [10], the target named is Peroxisome proliferator-activated receptor delta (Homo sapiens) (UniProt Q03181). As to the kind of experiment: qHTS assay to identify small molecule agonists of the peroxisome proliferator-activated receptor delta (PPARd) signaling pathway (AID 743212; calls by dose curve). In short, it runs like this: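 Read-out: beta-lactamase FRET fluorescence after 2 h room-temperature incubation with LiveBLAzer B/G substrate. Cells were HEK293H carrying a UAS-bla reporter for PPARd, treated at 37 C with DMSO-dissolved compounds.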

The nature of test [11]: qHTS assay to identify small molecule agonists of the farnesoid-X-receptor (FXR) signaling pathway - cell viability counter screen (AID 743218). Also: nearly all actives have a fitted effect of over 45% in size. The gist of the method:
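Viability of FXR-bla HEK 293T cells is measured by ATP-based CellTiter-Glo luminescence following 16 h compound treatment at 37 C and a prior 2 h room-temperature beta-lactamase substrate step.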

The nature of test [12]: qHTS assay to identify small molecule antagonists of the farnesoid-X-receptor (FXR) signaling pathway - cell viability counter screen (AID 743221; active = well fitted cell-killing curve with a large enough effect in the repeat runs, not every such curve was filed as active; also: nearly all actives have a fitted effect of over 50% in size). In short, it runs like this: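 CellTiter-Glo, 30 min RT, luminescence; same wells as the LiveBLAzer FRET read. Cells: FXR-UAS-bla HEK 293T. Treatment: compound with chenodeoxycholic acid 50 uM final, 16 h at 37 C.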
Test [13] deals with Vitamin D3 receptor (Homo sapiens) (UniProt P11473). As to the kind of experiment: qHTS assay to identify small molecule agonists of the vitamin D receptor (VDR) signaling pathway (AID 743222; calls by dose curve). The gist of the method:
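Fluorescence from cleaved LiveBLAzer B/G FRET substrate served as readout. VDR-bla cells had been treated 16 h at 37C with test compounds in DMSO, following a 4 h settling period, and substrate was loaded for 2 h at RT.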

Test [14] has the same target. In words: qHTS assay to identify small molecule antagonists of the vitamin D receptor (VDR) signaling pathway (AID 743223; active = well fitted inhibition curve with a large enough effect in the signal ratio in the repeat runs, not every such curve was filed as active; the % refers to the signal ratio). In short, it runs like this:
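After VDR-bla cells are plated and left 4 h at 37C, DMSO-dissolved compounds and 3 nM (final) calcitriol agonist are added. Incubation continues 16 h at 37C; FRET beta-lactamase substrate then develops 2 h at room temperature.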

Test [15] can be described thus: qHTS assay to identify small molecule agonists of the vitamin D receptor (VDR) signaling pathway - cell viability counter screen (AID 743224). Also: series mostly up to about 63 µM; nearly all actives have a fitted effect of over 50% in size. In short, it runs like this: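 Compounds were pin-transferred onto VDR-bla cells plated 4 h earlier; following 16 h incubation at 37C, cell viability was quantified by CellTiter-Glo luminescence after 30 min at room temperature.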

The nature of test [16]: qHTS assay for small molecule activators of the heat shock response signaling pathway (AID 743210; active = well fitted activation curve with a large enough effect in the signal ratio in the repeat runs, with a control signal flat, not every such curve was filed as active; the % refers to the signal ratio; also: series mostly up to about 63 µM). The gist of the method: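 Beta-lactamase reporter read-out: FRET substrate fluorescence after 2.5 h at RT, following 5 h compound treatment at 37 C of HeLa cells carrying HSE-driven bla reporter; quantitative HTS format.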
Test [17] can be described thus: qHTS assay to identify small molecule antagonists of the peroxisome proliferator-activated receptor delta (PPARd) signaling pathway - cell viability counter screen (AID 743213). Also: nearly all actives have a fitted effect of over 50% in size. In short, it runs like this:
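Same-well viability: cells pre-incubated 5 h, dosed with compound plus 300 nM L165041, kept 17 h at 37 C, FRET substrate 2 h RT, then CellTiter-Glo 30 min RT and luminescence.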

For test [18], the target named is Peroxisome proliferator-activated receptor delta (Homo sapiens) (UniProt Q03181). In words: qHTS assay to identify small molecule antagonists of the peroxisome proliferator-activated receptor delta (PPARd) signaling pathway (AID 743215; active = well fitted inhibition curve with a large enough effect in the signal ratio in the repeat runs, not every such curve was filed as active; the % refers to the signal ratio;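 also: cells stimulated with agonist L165041 at 300 nM final during compound exposure; series mostly up to about 62 µM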). In short, it runs like this:
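Plated HEK293H PPARd-bla cells rested 5 h at 37 C and 5% CO2. Compound, then agonist L165041 at 300 nM final, was added; 17 h at 37 C followed. Substrate loading, 2 h room temperature, fluorescence measured.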

The target in test [19] is Bile acid receptor (Homo sapiens) (UniProt Q96RI1). In words: qHTS assay to identify small molecule antagonists of the farnesoid-X-receptor (FXR) signaling pathway (AID 743217; active = well fitted inhibition curve with a large enough effect in the signal ratio in the repeat runs, not every such curve was filed as active; the % refers to the signal ratio). The gist of the method:
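Screen of the Tox21 10K library in quantitative HTS format using FXR-UAS-bla HEK 293T reporter cells. Agonist chenodeoxycholic acid, 50 uM final, added with compounds; 16 h incubation at 37 °C; beta-lactamase FRET fluorescence measured.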

For test [20] the target is unchanged. In words: qHTS assay to identify small molecule agonists of the farnesoid-X-receptor (FXR) signaling pathway (AID 743220; active = well fitted activation curve with a large enough effect in the signal ratio in the repeat runs, not every such curve was filed as active; the % refers to the signal ratio). The gist of the method:
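FXR-UAS-bla HEK 293T cells carrying a UAS-driven beta-lactamase reporter were plated for 5 h at 37C/5% CO2, then exposed to DMSO-dissolved Tox21 10K compounds for 16 h at 37C. A LiveBLAzer B/G FRET substrate was loaded for 2 h at room temperature before fluorescence reading.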

Chain of Aryl hydrocarbon receptor (Homo sapiens) (P35869 whole entry, looked up): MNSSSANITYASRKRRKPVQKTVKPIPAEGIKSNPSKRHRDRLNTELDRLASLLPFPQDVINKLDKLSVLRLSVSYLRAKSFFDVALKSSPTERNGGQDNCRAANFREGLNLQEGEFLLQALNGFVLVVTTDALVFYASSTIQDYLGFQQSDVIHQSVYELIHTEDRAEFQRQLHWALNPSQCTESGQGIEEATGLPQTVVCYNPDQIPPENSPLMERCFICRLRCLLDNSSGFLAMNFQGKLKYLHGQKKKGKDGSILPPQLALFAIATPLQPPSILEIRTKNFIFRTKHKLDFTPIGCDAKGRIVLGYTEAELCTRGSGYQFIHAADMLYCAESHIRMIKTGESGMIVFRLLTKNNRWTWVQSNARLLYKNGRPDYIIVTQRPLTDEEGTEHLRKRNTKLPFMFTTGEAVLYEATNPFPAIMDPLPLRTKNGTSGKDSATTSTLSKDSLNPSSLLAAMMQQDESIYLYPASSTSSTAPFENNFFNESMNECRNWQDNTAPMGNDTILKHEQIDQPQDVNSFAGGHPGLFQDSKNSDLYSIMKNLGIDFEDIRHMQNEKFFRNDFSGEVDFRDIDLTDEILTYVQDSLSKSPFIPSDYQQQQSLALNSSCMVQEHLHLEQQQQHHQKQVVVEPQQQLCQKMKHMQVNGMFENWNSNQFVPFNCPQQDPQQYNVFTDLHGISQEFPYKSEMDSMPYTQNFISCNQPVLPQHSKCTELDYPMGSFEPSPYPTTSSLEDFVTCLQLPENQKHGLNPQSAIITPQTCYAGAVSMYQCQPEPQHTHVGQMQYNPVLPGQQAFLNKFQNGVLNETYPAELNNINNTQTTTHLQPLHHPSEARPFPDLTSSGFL
Chain of Peroxisome proliferator-activated receptor delta (Homo sapiens) (Q03181 whole entry, looked up): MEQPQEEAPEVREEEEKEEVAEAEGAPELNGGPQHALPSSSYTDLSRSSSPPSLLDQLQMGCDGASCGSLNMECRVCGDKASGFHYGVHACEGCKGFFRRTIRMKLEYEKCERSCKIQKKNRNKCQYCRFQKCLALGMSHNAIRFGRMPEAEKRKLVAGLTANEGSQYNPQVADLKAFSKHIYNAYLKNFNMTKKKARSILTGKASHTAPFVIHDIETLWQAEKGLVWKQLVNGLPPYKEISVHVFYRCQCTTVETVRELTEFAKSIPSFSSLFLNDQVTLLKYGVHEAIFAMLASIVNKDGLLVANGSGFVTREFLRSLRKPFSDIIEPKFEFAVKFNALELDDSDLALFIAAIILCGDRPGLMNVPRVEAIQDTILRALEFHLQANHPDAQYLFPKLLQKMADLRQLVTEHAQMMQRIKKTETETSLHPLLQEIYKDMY
Chain of Peroxisome proliferator-activated receptor gamma (Homo sapiens) (P37231 whole entry, looked up): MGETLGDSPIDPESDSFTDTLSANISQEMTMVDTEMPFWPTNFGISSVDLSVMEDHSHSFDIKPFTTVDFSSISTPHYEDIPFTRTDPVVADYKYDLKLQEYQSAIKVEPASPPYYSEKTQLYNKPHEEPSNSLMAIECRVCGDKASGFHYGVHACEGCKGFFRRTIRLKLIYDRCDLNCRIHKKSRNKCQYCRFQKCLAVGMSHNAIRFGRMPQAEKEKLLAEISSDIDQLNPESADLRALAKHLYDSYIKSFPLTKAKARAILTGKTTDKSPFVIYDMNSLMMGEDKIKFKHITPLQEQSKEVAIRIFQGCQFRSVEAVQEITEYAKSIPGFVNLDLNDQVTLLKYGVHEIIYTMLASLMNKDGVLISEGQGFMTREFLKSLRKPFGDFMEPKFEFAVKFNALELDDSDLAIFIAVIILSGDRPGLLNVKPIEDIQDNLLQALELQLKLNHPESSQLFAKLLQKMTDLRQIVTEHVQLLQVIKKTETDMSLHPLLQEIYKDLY
Chain of Vitamin D3 receptor (Homo sapiens) (P11473 whole entry, looked up): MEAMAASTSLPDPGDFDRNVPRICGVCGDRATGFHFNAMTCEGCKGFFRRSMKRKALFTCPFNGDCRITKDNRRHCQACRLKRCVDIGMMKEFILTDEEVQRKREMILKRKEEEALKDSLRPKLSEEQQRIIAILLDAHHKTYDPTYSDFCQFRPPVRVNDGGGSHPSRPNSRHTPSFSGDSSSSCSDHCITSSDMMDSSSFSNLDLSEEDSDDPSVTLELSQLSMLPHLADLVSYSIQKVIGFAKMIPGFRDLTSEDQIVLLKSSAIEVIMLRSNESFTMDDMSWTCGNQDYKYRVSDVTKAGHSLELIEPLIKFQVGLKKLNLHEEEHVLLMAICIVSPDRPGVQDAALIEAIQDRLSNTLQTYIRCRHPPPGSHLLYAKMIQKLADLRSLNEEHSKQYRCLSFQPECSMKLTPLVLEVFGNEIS
Chain of Bile acid receptor (Homo sapiens) (Q96RI1 whole entry, looked up): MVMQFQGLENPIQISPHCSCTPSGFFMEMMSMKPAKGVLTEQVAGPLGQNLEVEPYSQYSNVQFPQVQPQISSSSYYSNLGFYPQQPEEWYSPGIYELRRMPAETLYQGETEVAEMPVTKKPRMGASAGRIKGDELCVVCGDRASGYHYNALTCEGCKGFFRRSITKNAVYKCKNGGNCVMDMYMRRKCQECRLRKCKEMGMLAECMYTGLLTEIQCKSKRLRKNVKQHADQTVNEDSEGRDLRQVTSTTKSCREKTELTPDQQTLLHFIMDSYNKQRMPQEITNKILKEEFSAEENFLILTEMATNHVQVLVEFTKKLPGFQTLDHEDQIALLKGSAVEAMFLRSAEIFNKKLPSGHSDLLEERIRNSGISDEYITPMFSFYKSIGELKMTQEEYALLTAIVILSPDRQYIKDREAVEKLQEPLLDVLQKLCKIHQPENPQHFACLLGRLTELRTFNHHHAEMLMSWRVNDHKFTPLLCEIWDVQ

Turning to `CCCC(C)C(=O)OCC` (stereo not given), the Potency result in [1], in test [2], in [3], in test [4] and in [6] was “inactive” each time. Moreover, the compound was classed as inactive in test [5], in test [7], in test [8], in test [9], in test [10] and in test [11]. For the same compound, the call in test [12], in test [13], in test [14] and in [15] was inactive.

Turning to `CC1=CC(=O)[C@H]2C[C@@H]1C2(C)C`, the Potency result in test [1], in test [2], in test [3], in [4] and in [6] was “inactive” throughout. In addition, the call in [5], in test [7], in test [8], in [16], in test [9] and in test [10] was inactive. In addition, the compound was classed as inactive in test [17], in test [18], in test [19], in test [11], in [20] and in test [12]. The outcome in test [13], in [14] and in test [15] was inactive.

Turning to `CC(CO)(CO)[N+](=O)[O-]`, the Potency entry in test [1], in test [2], in test [3], in test [4] and in [6] was “inactive” each time. Moreover, the result in test [5], in [7], in [8], in [9], in test [10] and in [17] was inactive. Further, the outcome in test [19], in test [11], in test [20], in test [12], in [13] and in [15] was inactive.

As for `CN1[C@@H]2CC[C@H]1CC(OC(=O)C(O)c1ccccc1)C2` (stereo not given in full), the Potency result in test [1], in test [2], in [3], in test [4] and in [6] was “inactive” in each case. Moreover, the compound was called inactive in test [5], in test [7], in [8], in [16], in [9] and in [10]. For the same compound, the call in test [11], in test [12], in [13], in test [14] and in test [15] was inactive.

As to `COC(=O)Nc1ccc(Cl)c(Cl)c1`, the Potency in test [1] is 60.8 µM (active). Besides, the Potency entry in [2], in [3] and in test [4] was “inactive” throughout. Further, the outcome in test [5], in test [7], in test [8], in test [16], in [9] and in test [10] was inactive. Also, the compound was called inactive in test [17], in [18], in [19], in [20], in test [12] and in test [15].

As to `CC[C@H]1OC(=O)[C@H](C)[C@@H](O[C@H]2C[C@@](C)(OC)[C@@H](O)[C@H](C)O2)[C@H](C)[C@@H](O[C@@H]2O[C@H](C)C[C@H](N(C)C)[C@H]2O)[C@](C)(OC)C[C@@H](C)C(=O)[C@H](C)[C@@H](O)[C@]1(C)O`, the Potency result in test [1], in test [2], in test [3], in test [4] and in [6] was “inactive” throughout. The call in [5], in test [7], in test [8], in [16], in [9] and in test [10] was inactive. Also, the outcome in test [17], in [18], in [12] and in test [15] was inactive.

On to `CC(=O)O[C@@]12CO[C@@H]1C[C@H](O)[C@@]1(C)C(=O)[C@H](O)C3=C(C)[C@@H](OC(=O)[C@H](O)[C@@H](NC(=O)OC(C)(C)C)c4ccccc4)C[C@@](O)([C@@H](OC(=O)c4ccccc4)[C@H]21)C3(C)C`, for which the Potency result in test [1], in test [3] and in test [4] was “inactive” throughout. Besides, the Potency in [2] is 33.5 µM (active) and 26.6 µM (active). Also, the compound was classed as inactive in test [5], in test [7], in test [8], in test [16], in [9] and in [10]. For the same compound, the call in test [17], in [18], in [11], in test [20], in test [12] and in [15] was inactive.
